This is an account of results in PubChem BioAssay AID488913 (National Center for Advancing Translational Sciences (NCATS), 2010).

Structures are written as SMILES. Records with an inconclusive call do not appear. Active and inactive are the calls of the source. Calls come from the whole dose curve; as a rule, active = well fitted inhibition curve with a large enough effect; inconclusive = small, poorly fitted or top-dose-only effect, or effect the other way; inactive = no such curve, though single readings can be large or run the other way.

The nature of this experiment: Confirmation Concentration-Response Assay for lipid storage modulators: for probe SAR. The conditions noted are these: Drosophila S3 cells, BODIPY lipid droplet fluorescence, 18-24 h; series mostly up to 46.1 µM; activity change, negative = lipid storage inhibition: at the top concentration. The source says:
NIH Molecular Libraries Probe Production Centers Network [MLPCN] NIH Chemical Genomics Center [NCGC] MLPCN Grant: 1 R03 MH085686-01 Assay Submitter (PI): Beller, Mathias; Max-Planck-Institut fur Biophysikalische Chemie NCGC Assay Overview: Storing lipids as a reservoir for energy or the anabolism of elementary metabolites is a common feature of probably all cells and is conserved from bacteria to humans. The universal cellular lipid storage organelle is the so-called lipid storage droplet (LD). Although ubiquitous, LDs share a simple structure composed of a hydrophobic core that harbors the storage lipids, which is shielded by a droplet-specific phospholipid monolayer to which proteins are attached. The current model of LD biogenesis involves an incorporation of the lipid core into the membrane leaflets of the endoplasmic reticulum (ER) followed by a subsequent budding-like maturation of a LD, which ultimately pinches off. Once released, LD volume can increase by localized lipogenesis or fusion of existing droplets. Storage lipids are re-mobilized enzymatically by lipase activity. Lipase regulation in the adipocyte is heavily studied and involves multiple components including catecholamine signaling, the LD-associated proteins Perilipin and comparative gene identification-58 (CGI-58) and at least two lipases named hormone sensitive lipase (HSL) and adipocyte triglyceride lipase (ATGL). LD regulation outside of the adipocyte is poorly understood and only few components are known. However, there is an urgent need to learn more about ectopic fat depots as mislocalized storage of lipids, for example in the liver or muscle, is an eminent health problem associated with insulin resistance or the metabolic syndrome. We developed a laser-scanning cytometer assay to enable 1,536-well screening and combined the results of the small molecules screen with an RNAi database based on lipid storage.
We dispensed 4 uL of cells at 1.25 x 10^6 cells/mL into LoBase Aurora COC 1,536-well plates (black walled, clear bottom) with a bottle-valve solenoid-based dispenser (Aurora) to obtain 5,000 cells/well. Triacsin C (Sigma-Aldrich T-4540), an inhibitor of long-chain fatty acyl CoA synthetase that blocks synthesis of triglycerides, was used as a positive control for lipid under-storage. […] Fluorescence was detected by excitation of the fluorophores with a 488-nm laser on an Acumen Explorer (TTP Lab Tech). […] Cells were detected using channel 3 (575- 640 nm) with 5-um width and 100-um depth filters. The ratio of the total intensity in PMT channel 1 over total intensity of channel 3 was also calculated. […]
`CCOc1ccc(CCNC(=O)c2ccccc2)cc1OCC`: the “activity change, negative = lipid storage inhibition” value was 32.2% (inactive).

Turning to `CCC/C=C/C/C=C/C=C/C=N/NN=O`, the Potency is 791 nM (active).

Regarding `CCOc1ccc(CCNC(=O)c2cc3sccc3n2Cc2ccc(F)cc2F)cc1OCC`, the Potency was 56 nM (active).

On to `CCOC(=O)C1CCN(C(=O)C2(NC(=O)Nc3ccccc3Cl)CCCC2)CC1`, for which the Potency is 787 nM (active).
